Compound activity deposited in PubChem by National Center for Advancing Translational Sciences (NCATS).
Most compounds without a hit are left out; they make up all but 9.4% or so of the library.
ELG1 repair inh: inhibitors of ELG1-dependent DNA repair in HEK293T cells | HEK293T ELG1-luciferase reporter, luminescence, 16 h; DNA damage induced by 5-fluorouridine | Potency, µM (highest dose often 46.1 µM), usual class: inhibitors | hit rate 2.3% among 330,000 | AID 504467; also: nearly all actives have a fitted effect of over 55% in size
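DMSO vehicle served as the neutral condition. Each well held 2,000 cells given 5-fluorouridine plus compound; after 16 hr at 37 °C/5% CO2, ONE-Glo was added and luciferase measured 30 min later.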
SMN2 splice enh: SMN2 splice variant enhancement; HEK293 SMN2-luciferase splicing reporter, luminescence, 30-36 h; Potency, µM (highest dose often 46.1 µM), actives largely listed as activators; hit rate 2.8% among 210,000; also: nearly all actives have a fitted effect of over 55% in size
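HEK293 cells carry an SMN2 minigene-luciferase reporter in which exon 7 inclusion puts luciferase in frame. Cells were seeded at 2000 cells/well, attached for 10-12 hours, then exposed to compounds for 30-36 hours at 37C before ONE-Glo luminescence.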
FLuc modulator: counter-screen for miR-21 project: firefly luciferase inhibitors or activators; P08659; purified FLuc, Km substrates, luminescence inhibition; Potency, µM (doses to about 57.5 µM), hits mostly inhibitors; hit rate 6.9% among 360,000; AID 588342; also: nearly all actives have a fitted effect of over 55% in size
Target sequence (P08659 whole entry, looked up): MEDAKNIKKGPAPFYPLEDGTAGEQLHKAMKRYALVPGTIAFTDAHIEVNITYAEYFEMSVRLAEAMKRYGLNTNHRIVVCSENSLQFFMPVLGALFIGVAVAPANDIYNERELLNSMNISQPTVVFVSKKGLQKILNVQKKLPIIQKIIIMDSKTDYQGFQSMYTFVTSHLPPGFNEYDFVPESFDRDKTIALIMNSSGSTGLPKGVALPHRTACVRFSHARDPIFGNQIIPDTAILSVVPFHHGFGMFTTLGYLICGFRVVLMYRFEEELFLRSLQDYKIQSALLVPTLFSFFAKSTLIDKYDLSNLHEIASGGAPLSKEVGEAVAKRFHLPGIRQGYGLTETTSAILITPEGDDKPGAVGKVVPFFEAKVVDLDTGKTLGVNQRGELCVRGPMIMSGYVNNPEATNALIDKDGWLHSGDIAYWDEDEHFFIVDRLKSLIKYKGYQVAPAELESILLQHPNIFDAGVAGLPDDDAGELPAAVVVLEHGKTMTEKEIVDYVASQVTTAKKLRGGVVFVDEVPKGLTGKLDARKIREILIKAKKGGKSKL
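Purified P. pyralis luciferase (10nM final) with 10uM D-luciferin and 10uM ATP (Km levels) in 50mM Tris acetate pH 7.5, 10mM Mg acetate, 0.01% Tween-20, 0.05% BSA; qHTS 6-point titration, ~60 µM downward; luminescence read.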
ELG1 genotox: induces genotoxicity in HEK293T cells with luciferase-tagged ELG1; HEK293T ELG1-luciferase reporter, luminescence, 16 h; Potency, µM (top dose mostly 46 µM), actives largely listed as activators; hit rate 1.3% among 330,000; AID 504466; also: nearly all actives have a fitted effect of over 60% in size
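HEK293T cells expressing luciferase-tagged ELG1 were exposed to compound or DMSO vehicle for 16 hr at 37 °C and 5% CO2. Luciferase activity was then measured with ONE-Glo after 30 min at room temperature.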
Rab9 promoter act: activators of Rab9 promoter | AID 485297 | hit rate 2.8% among 320,000 | Huh7 Rab9 promoter-luciferase reporter, luminescence, 24 h | Potency, µM (doses to about 9.22 µM), hits mostly activators; also: nearly all actives have a fitted effect of over 60% in size
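Cell-based reporter: Huh7 stable for Rab9 promoter-driven luciferase, plated in reduced-serum medium with 10% FBS at 1500 cells/well, compound-treated 24 h at 37 °C, luminescence read after 10 min reagent.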
NPC1 prom act: activates the NPC1 promoter | Potency, µM (top dose mostly 9.22 µM), actives largely listed as activators | Huh7 NPC1 promoter luciferase reporter, 24 h | hit rate 2.4% among 320,000 | AID 485313; also: nearly all actives have a fitted effect of over 60% in size
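Stable NPC1-promoter luciferase Huh7 line; cpd (DMSO) 24 h, 37 °C, 5% CO2; Amplite luciferase reagent 10 min RT; luminescence readout. qHTS format.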
Hits are given with their value; - = inactive; ? = inconclusive; . = no result shown; [ ] = remark or other dose. Calls follow the shape of the dose curve; as a rule, active = well fitted curve in the direction sought with a large enough effect; inconclusive = small, poorly fitted or top-dose-only effect, or another doubt; inactive = no such curve, though single readings can be large; an effect the other way counts as inactive or inconclusive.

SMILES	ELG1 repair inh	SMN2 splice enh	FLuc modulator	ELG1 genotox	Rab9 promoter act	NPC1 prom act
CC(C)S(=O)(=O)c1nsc2nc(=O)c(/C=C3\C=Nc4ccccc43)c(N)n12	-	-	?	-	-	-
c1ccc(-c2nnc(CSc3nc4ccccc4[nH]3)o2)cc1	-	-	-	-	-	-
Cc1nn(-c2ccccc2)c(N2CCCC2)c1/C=N/NC(=O)c1cc(-c2cccs2)nc2ccccc12	15µM	-	-	-	-	-
Cc1ccc(CNc2ccc3c(c2)OCO3)c(C)c1	.	-	21µM	.	.	.
O=C(N/N=C/c1ccccn1)c1cc(C2CC2)[nH]n1	?	?	19µM	18µM	1.6µM	?
CCOC(=O)N1CC=C2C(C#N)=C(N)C(C#N)(C#N)[C@H](c3ccccc3OCC)[C@H]2C1	-	.	-	?	-	-
CCn1c(SCc2ccc(C(=O)Nc3nccs3)cc2)nnc1-c1ccc(NC(C)=O)cc1	?	-	11µM	-	-	-
O=C(c1cnc(N2CCCCC2)c2ccccc12)N1CCN(c2cccc(Cl)c2)CC1	.	.	-	.	.	.
C/C(=N\NC(=O)c1ccc(NS(=O)(=O)c2cccs2)cc1)c1ccccn1	3.7µM	.	?	-	-	-
CCOCCCNC(=S)N(Cc1ccco1)Cc1cc2cc3c(cc2[nH]c1=O)OCCO3	?	.	-	-	-	-
Cc1cccc(C(=O)NC2CCCCCCC2)c1	?	.	12µM	?	4.5µM	4µM
COc1ccc(/C=N/Nc2cc(OC)ncn2)cc1	?	.	0.95µM	1.8µM	1µM	3.5µM
Cc1nc(-c2ccccn2)nc(N(C)c2ccccc2)c1Cl	?	.	15µM	-	-	-
CN(Cc1ccccc1)C(=O)c1ccc2c(c1)OCO2	?	-	-	-	-	-
Cc1ccccc1C(=O)Oc1ccc2ccc(O)cc2c1	?	.	6.75µM	5.8µM	-	?
Cn1nc(C(F)(F)F)c(/C=N/OC(=O)c2ccccc2)c1Cl	-	-	?	-	-	-
COc1ccc(/C=C2/SC(=S)N(CCC(=O)N3CCN(C)CC3)C2=O)cc1	-	.	?	-	-	-
O=C(O)[C@@H]1[C@@H]2C[C@H]([C@@H](Br)[C@H]2N2C(=O)CCC2=O)[C@@H]1C(=O)O	.	-[9.22 µM]	.	.	.	.
CCOC(=O)c1cc(-c2ccccc2)n(CCC(=O)Nc2ccc(C(F)(F)F)cc2)c1C	.	.	-	.	.	.
CCCCNC(=O)CCn1c(=O)c2cccn2c2cccnc21	.	.	-	.	.	.
Cc1cccc(C(=O)N[C@H](C(=O)Nc2nnc(C3CC3)s2)C(C)C)c1	-	-	-	-	-	-
COc1cccc(/C=C/C(=O)Oc2ccc(C(=O)c3ccc(F)cc3)cc2)c1	-	-	-	-	-	-
CCCNC(=O)c1ccccc1NC(=O)c1ccccc1N(C)S(=O)(=O)c1ccc(C)cc1	23µM	-	-	-	-	-
Cc1ccc(SCc2cc(=O)[nH]c(SCC(=O)Nc3cc(Cl)ccc3Cl)n2)cc1	-	-	27µM	-	-	-
COc1ccc(CC(=O)Nc2ccc(-c3cn4ccccc4n3)cc2)cc1OC	-	-	17µM	?	-	-
SMILES	ELG1 repair inh	SMN2 splice enh	FLuc modulator	ELG1 genotox	Rab9 promoter act	NPC1 prom act
CCCc1c(C(=O)N/N=C/c2cccc3ccccc23)nnn1-c1nonc1N	-	.	-	-	-	-
COc1ccccc1Nc1nc(NCc2ccco2)nc(N)c1[N+](=O)[O-]	18.3µM	.	-	-	-	-
Cc1cccc(C(=O)Nc2sc3c(c2C(=O)O)CCC3)c1	?	.	17µM	-	-	?
Cc1ccc(Nc2nc(-c3sc(NC(=O)c4cccc(Cl)c4)nc3C)cs2)cc1	-	-	9.53µM	-	-	-
CCn1c(SCC(=O)Nc2ccc(OC)cc2OC)nc2nc3c(cc2c1=O)COC(C)(C)C3	?	.	-	-	-	-
Cc1ccc(NC(=O)N(Cc2cccs2)Cc2cc3cc4c(cc3[nH]c2=O)OCO4)cc1	20.6µM	-	-	-	-	-
COc1ccc(N2CCN(C(=O)CCc3ccc(S(=O)(=O)NCC(C)C)cc3)CC2)cc1	?	-	-	-	-	-
O=C(N/N=C/c1ccc2cccc(OCc3ccccc3)c2n1)c1ccc(Br)cc1	16µM	-	2.7µM	-	-	-
C=C(C)Cn1c(SCC(=O)Nc2cc(C)ccc2C)nc2sc3c(c2c1=O)CCCC3	.	-	-	.	.	.
COc1cc(-c2[nH]ncc2CN2CCSCC2)cc(OC)c1OC	?	.	-	18µM	-	-
C[C@]12CC[C@H]3c4ccc(O)cc4CC[C@@H]3[C@H]1CC[C@@H]2OP(=O)(O)O	.	-[9.22 µM]	.	.	.	.
CCOc1ccc(C(=O)Nc2ccc(S(=O)(=O)N3CCOCC3)cc2)cc1OCC	-	-	-	-	-	-
COc1ccc(NC(=O)NCc2ccccc2F)cc1OC	-	-	-	-	-	-
COc1ccc(C(=O)N2CCN(C(=O)COc3ccc(C)cc3)CC2)cc1OC	.	-	15.1µM	.	.	.
COc1ccc(OCC(=O)Nc2cccc(NC(=O)c3ccco3)c2)cc1	-	.	12µM	-	-	-
COc1ccccc1/C=C/C=N/NC(=O)c1ccccn1	?	11µM	8.5µM	-	1.1µM	2µM
CC(C)c1ccc2oc(-c3cc(NC(=O)c4cccnc4)ccc3Cl)nc2c1	.	-	11µM	.	.	.
N#Cc1c(/N=C/c2cc3ccccc3s2)sc2c1CCC2	?	10µM	?	?	1.4µM	1.4µM
O=C(CN1CCN(C(=O)c2ccc(-c3nc4ccccc4s3)o2)CC1)Nc1ccc(F)cc1	?	.	17µM	-	-	-
O=C(C1=C[C@H](c2coc3ccccc3c2=O)C[C@H](OCc2ccc(CO)cc2)O1)N1CCN(Cc2ccc3c(c2)OCO3)CC1	13µM	.	-	-	-	-
O=C(CSc1nnnn1-c1ccccc1)N1CCCc2ccccc21	-	-	-	-	-	-
CCC(C)(O)c1[nH]c2ccc(C(=O)OC)cc2c1C (centres undefined)	?	.	21µM	-	-	-
Cc1c(C(=O)Nc2ccc(F)c(Cl)c2)sc2nc3n(c(=O)c12)CCC3	.	.	-	.	.	.
Cc1c(C(=O)N(Cc2ccccc2F)C2CCS(=O)(=O)C2)oc2ccc(F)cc12 (centres undefined)	.	-	-	.	.	.
CCOC(=O)c1c(C)c(C(=O)Nc2ccc3c(c2)OCCO3)c(C)n1C	?	?	?	-	-	-
CCOc1ccc(/C=C/C(=O)Oc2ccc(OC)cc2)cc1	-	.	?	-	-	-
O=C(NC(=S)Nc1cccnc1)c1cc2ccccc2o1	?	.	6.75µM	?	-	-
O=C(O)c1ccc(-n2c(/C=C/c3cccc([N+](=O)[O-])c3)nc3ccccc3c2=O)cc1	?	.	-	-	-	-
